Data from the supplement of paper PMC6411743.
± gives the standard deviation of the averaged measurements. About 6,500 targets were measured; listed, in parts, are those with the largest changes and a random draw of the rest.

Compound: Nc1ncnc2c1ncn2[C@@H]1O[C@H](COP(=O)(O)OP(=O)(O)OP(=O)(O)O)[C@@H](O)[C@H]1O [adenosine triphosphate]
Test: NP40-soluble protein abundance relative to vehicle (solubility fold change) (ratio); higher = more soluble protein in presence of ATP
Method in brief: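 Jurkat crude lysate (Dounce-homogenised) was treated with eight concentrations from 0.1 to 10 mM for 10 min at room temperature, then 3 min at 37 °C. It was solubilised with 0.8% NP40 and benzonase (60 min, 4 °C) and ultracentrifuged, and the supernatant was TMT-labelled for LC-MS/MS. Intensities were vsn-normalised, and the value is the fold change against the NP40-processed vehicle per replicate, from three independent experiments.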

Target: UniProt O96028|O96028-3|O96028-5
Sequence (O96028 whole entry): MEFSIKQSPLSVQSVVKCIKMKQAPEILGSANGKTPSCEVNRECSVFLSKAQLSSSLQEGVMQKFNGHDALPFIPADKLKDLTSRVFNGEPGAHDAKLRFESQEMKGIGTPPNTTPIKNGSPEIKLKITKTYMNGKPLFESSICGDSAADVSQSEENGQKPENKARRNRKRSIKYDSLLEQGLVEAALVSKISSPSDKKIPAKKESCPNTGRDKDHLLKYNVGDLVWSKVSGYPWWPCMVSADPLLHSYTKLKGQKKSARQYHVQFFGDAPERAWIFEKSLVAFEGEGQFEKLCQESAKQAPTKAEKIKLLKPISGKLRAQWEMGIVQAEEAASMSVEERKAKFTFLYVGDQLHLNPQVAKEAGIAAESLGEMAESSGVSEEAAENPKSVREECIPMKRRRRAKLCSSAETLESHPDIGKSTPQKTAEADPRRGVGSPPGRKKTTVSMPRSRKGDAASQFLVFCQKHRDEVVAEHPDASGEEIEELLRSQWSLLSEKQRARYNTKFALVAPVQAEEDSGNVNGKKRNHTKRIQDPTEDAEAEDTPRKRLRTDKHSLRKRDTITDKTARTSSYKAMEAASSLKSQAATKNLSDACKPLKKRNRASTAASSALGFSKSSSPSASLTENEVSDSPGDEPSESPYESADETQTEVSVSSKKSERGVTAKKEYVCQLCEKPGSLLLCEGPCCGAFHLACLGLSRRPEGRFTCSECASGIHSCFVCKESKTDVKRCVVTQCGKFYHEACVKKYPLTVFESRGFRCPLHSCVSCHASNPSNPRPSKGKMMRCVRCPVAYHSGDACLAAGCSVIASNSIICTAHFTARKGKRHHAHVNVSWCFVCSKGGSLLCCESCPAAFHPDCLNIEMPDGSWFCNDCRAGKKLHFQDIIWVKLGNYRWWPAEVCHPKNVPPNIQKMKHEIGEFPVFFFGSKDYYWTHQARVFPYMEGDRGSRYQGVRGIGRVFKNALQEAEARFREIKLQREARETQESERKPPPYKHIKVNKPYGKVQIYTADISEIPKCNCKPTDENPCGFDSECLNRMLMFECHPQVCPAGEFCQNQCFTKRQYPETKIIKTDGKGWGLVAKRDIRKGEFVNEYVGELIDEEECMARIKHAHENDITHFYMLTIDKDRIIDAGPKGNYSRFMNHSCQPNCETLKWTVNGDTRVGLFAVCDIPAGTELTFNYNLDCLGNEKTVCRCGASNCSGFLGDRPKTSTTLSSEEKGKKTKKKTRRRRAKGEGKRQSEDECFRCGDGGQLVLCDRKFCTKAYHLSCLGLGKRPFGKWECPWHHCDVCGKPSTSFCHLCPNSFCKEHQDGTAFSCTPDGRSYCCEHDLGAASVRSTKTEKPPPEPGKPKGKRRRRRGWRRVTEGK
- NP40-soluble protein abundance (concentration: 1mM): 1.31 ± 0.054
- NP40-soluble protein abundance (concentration: 2mM): 1.45 ± 0.072
- NP40-soluble protein abundance (concentration: 4mM): 1.54 ± 0.11
- NP40-soluble protein abundance (concentration: 6mM): 1.62 ± 0.12
- NP40-soluble protein abundance (concentration: 8mM): 1.62 ± 0.12
- NP40-soluble protein abundance (concentration: 10mM): 1.74 ± 0.18

Target: GCSH (UniProt P23434)
Chain of UniProt P23434 (P23434 whole entry): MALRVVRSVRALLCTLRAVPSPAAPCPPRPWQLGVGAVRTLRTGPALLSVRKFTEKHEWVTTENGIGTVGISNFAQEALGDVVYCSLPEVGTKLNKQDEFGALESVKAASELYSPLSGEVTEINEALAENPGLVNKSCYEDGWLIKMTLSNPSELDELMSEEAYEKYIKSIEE
- NP40-soluble protein abundance (concentration: 1mM): 0.985 ± 0.048
- NP40-soluble protein abundance (concentration: 2mM): 0.971 ± 0.024
- NP40-soluble protein abundance (concentration: 4mM): 0.986 ± 0.051
- NP40-soluble protein abundance (concentration: 6mM): 1.03 ± 0.05
- NP40-soluble protein abundance (concentration: 8mM): 0.915 ± 0.051
- NP40-soluble protein abundance (concentration: 10mM): 0.927 ± 0.092

Target: BANF1 (UniProt O75531)
Chain of UniProt O75531 (O75531 whole entry): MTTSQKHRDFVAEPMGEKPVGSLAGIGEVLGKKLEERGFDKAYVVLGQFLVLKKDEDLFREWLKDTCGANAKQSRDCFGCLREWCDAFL
- NP40-soluble protein abundance (concentration: 1mM): 5.83 ± 1.6
- NP40-soluble protein abundance (concentration: 2mM): 5.36 ± 0.56
- NP40-soluble protein abundance (concentration: 4mM): 5.89 ± 1.4
- NP40-soluble protein abundance (concentration: 6mM): 6.26 ± 1.4
- NP40-soluble protein abundance (concentration: 8mM): 5.6 ± 0.81
- NP40-soluble protein abundance (concentration: 10mM): 5.02 ± 1.8
